This note sets out measurements from PubChem BioAssay (NCATS).

Results filed as inconclusive are left out. The source made the active and inactive calls. The call rests on the fitted dose curve; in most records, active means well fitted activation curve with a large enough effect in the repeat runs; inconclusive means weak or mixed curves; inactive means flat fitted curve, though single readings scatter.

This assay is described as follows: qHTS assay for small molecule agonists of the antioxidant response element (ARE) signaling pathway measured by Nrf2-dependant transcriptional activity (AID 720636). The conditions noted are these: ARE-luc HepG2, Nrf2 luciferase reporter, 16 h; series mostly up to 92.4 µM. The source says:
National Center for Advancing Translational Sciences [NCATS] NIH Chemical Genomics Center [NCGC] U.S. Environmental Protection Agency [EPA] National Institutes of Environmental Health Sciences [NIEHS] National Toxicology Program [NTP] Assay Overview: The antioxidant response element (ARE) signaling pathway plays an important role in the cellular anti-oxidant defense. Exposure to stressors which are exogenous like ionizing radiations, chemicals, U-V light, and endogenous like cell signaling, metabolic processes or inflammation, reactive oxygen species (ROS), can induce oxidative stress in the cells. Oxidative stress has been implicated in the pathogenesis of a variety of diseases ranging from cancer to neurodegeneration. ARE-luc HepG2 cell line (Simmons et al., Current Chemical Genomics, 5:1-12, 2011) has been used for identifying the chemicals that induce oxidative stress. The cell line has an Nrf2-responsive luciferase reporter gene that has been engineered to measure Nrf2-dependant transcriptional activity.
Assay Protocol Summary: For measuring ARE induction; 2,000 ARE-luc HepG2 cells in 5 uL of assay medium containing 1% dialyzed FBS per well were dispensed into white wall/solid bottom 1536-well plates using a Flying Reagent Dispenser (FRD) (Aurora Discovery). The assay plates were incubated for 6 hr at 37 C to allow cell attachment to the well bottom, followed by the transfer of 23 nL compound or DMSO vehicle by a pin tool (Kalypsys). The plates were incubated for 16 hr at 37 C and 5% CO2, followed by the addition of 5 uL of ONE-GloTM luciferase reagent (Promega) into each well using FRD. After 30 min room temperature incubation, plates were read on a ViewLux plate reader (PerkinElmer).
As for `Cc1ncc(CO)c(CO)c1O`, the call was inactive.

As for `CC(C)(C)c1ccc(O)c(O)c1`, the result was inactive.

With `CN1C(=O)c2ccccc2C1=O`, the result was inactive.

`OCCOCCN1CCN(C(c2ccccc2)c2ccc(Cl)cc2)CC1` (stereo not drawn): the call was inactive.

Take `Oc1ccccc1`: the outcome was inactive.

Turning to `O=C(c1ccccc1)c1ccccc1`, the outcome was inactive.

For `Brc1ccccc1-c1ccccc1`, the molecule was classed as inactive.

In the case of `O=C(Oc1ccccc1)c1ccccc1O`, the molecule was classed as inactive.

Regarding `Cc1ccc(O)cc1`, the outcome was inactive.

As to `CC(C)C(C)(C)C(C)(C)C(C)(C)S`, the molecule was called inactive.

As for `O=C(Nc1ccc(Cl)cc1)Nc1ccc(Cl)c(Cl)c1`, the molecule was classed as inactive.

Take `CCCCCCCCCCCC[N+](C)(C)Cc1ccccc1`: the molecule was classed as inactive.

Turning to `C1=CC2C3C=CC(C3)C2C1` (stereo not drawn), the outcome was inactive.

In the case of `COc1cc(C=O)ccc1O`, the result was inactive.

For the molecule `Cc1cc(C(C)(C)C)c(O)c(C(C)(C)C)c1`, the outcome was inactive.

`COC(=O)c1c(Cl)c(Cl)c(C(=O)OC)c(Cl)c1Cl`: the molecule was classed as inactive.

`CCCCC(CC)COC(=O)c1ccccc1C(=O)O` (stereo not drawn): the call was inactive.

As to `CCCC(=O)c1cc(O)c(O)cc1O`, the call was inactive.

For the molecule `Nc1c2ccccc2nc2ccccc12`, the molecule was classed as inactive.

Regarding `CCN(CC)CCOc1ccc(/C(=C(\Cl)c2ccccc2)c2ccccc2)cc1`, the molecule was classed as inactive.

For `OCc1c[nH]c2ccccc12`, the molecule was called inactive.

`O=C(NO)c1ccccc1`: the result was inactive.

For the molecule `CC(C)(c1ccc(O)cc1)c1ccc(O)cc1`, the molecule was classed as inactive.
